Methyltransferases: Primary Screen for Target Class Profiling of Small Molecule Inhibitors of Methyltransferases | purified enzyme, MTase-Glo SAH luminescence; stronger effect = lower value | calls only at 40 µM | 3.9% of 25,000 active | AID 1745853, 2022; call rule not given here
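Each enzyme was reacted with SAM and its substrate, with compounds tested once at 40 uM; SAH formed was read by MTase-Glo luminescence.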
Calls only. Only a selection was taken, and hits are over-represented in it overall.

`CC(C)CCn1c(=O)c2ccc(C(=O)NC(C)C)cc2n2c(=O)n(CC(=O)c3cccc(Cl)c3)nc12` gave Methyltransferases inactive.
Clc1cccc2c1NC(c1ccc(Br)cc1)C1CC=CC21 (stereo unspecified) was read as Methyltransferases inactive.
CCOC(=O)c1cc2n(n1)CC(C)(C(=O)NC1CCCCCC1)N(c1ccccc1OC)C2=O (stereo unspecified) was read as Methyltransferases inactive.
Screening COc1cc(N2CCC(O)CC2)ccc1Nc1cc(Nc2ccccc2S(=O)(=O)C(C)C)c2cc[nH]c2n1 returned Methyltransferases active.
Screening Cc1ccc(NC(=O)c2cc3n(n2)CC(C)(C(=O)NC2CCCCCC2)N(C)C3=O)cc1C (stereo unspecified) returned Methyltransferases inactive.
O=C1Nc2ccccc2/C1=C/c1cc(O)ccc1O was read as Methyltransferases active.
`O=C(c1ccc(Cl)c([N+](=O)[O-])c1)N1CCN(c2ccccc2F)CC1` gave Methyltransferases inactive.
Screening C=C1C(=O)O[C@H]2[C@H]1[C@@H](OC(=O)C(C)CO)C[C@@]1(C)[C@H](O)CCC(=O)[C@H]21 (stereo partly specified) returned Methyltransferases inactive.
`CC1(C(=O)NCC2CCCO2)Cn2c(cc3ccccc32)C(=O)N1Cc1ccccc1Br` (stereo unspecified) gave Methyltransferases inactive.
`COc1cccc(CNc2nc3c(S(=O)(=O)c4ccc(C)c(C)c4)nnn3c3ccccc23)c1` gave Methyltransferases inactive.
Screening CCCn1c(=O)c2ccc(C(=O)NC(C)C)cc2n2c(=O)n(Cc3ccccc3F)nc12 returned Methyltransferases inactive.
Screening CCn1nc(CNC(=O)Cc2cccc(Cl)c2)c2ccccc21 returned Methyltransferases inactive.
`CC(C)Cn1c(=O)c2ccc(C(=O)NC3CCCCC3)cc2n2c(SCC(=O)NC(C)C)nnc12` gave Methyltransferases inactive.
`O=C(CCc1nnc2n(Cc3ccccc3Cl)c(=O)c3ccccc3n12)NCCCN1CCCC1=O` gave Methyltransferases inactive.
Screening CCCc1c(-c2ccc(O)cc2)nn(-c2ccc(O)cc2)c1-c1ccc(O)cc1 returned Methyltransferases active.
Screening O=c1cc(-c2ccccc2)c2ccc(OCc3ccc(F)cc3Cl)cc2o1 returned Methyltransferases inactive.
Screening CC(C)c1ccc(-c2cc3n(n2)CC(C)(C(=O)NC2CCCCC2)N(Cc2cccs2)C3=O)cc1 (stereo unspecified) returned Methyltransferases inactive.
For OCc1ccccc1O[C@@H]1O[C@H](CO)[C@@H](O)[C@H](O)[C@H]1O the results were Methyltransferases inactive.
For COc1cc(/C=C/c2cc(O)cc(O[C@@H]3O[C@H](CO)[C@@H](O)[C@H](O)[C@H]3O)c2)ccc1O the results were Methyltransferases active.
Screening O=C(c1ccc2c(=O)nc3c(-c4ccc(F)cc4)n[nH]n3c2c1)N1CCN(c2ccccn2)CC1 returned Methyltransferases inactive.
For O=C(CCc1nnc2n(Cc3ccc(F)cc3)c(=O)c3ccccc3n12)N1CCC(Cc2ccccc2)CC1 the results were Methyltransferases inactive.
For CC1(C(=O)NC2CCCCCC2)Cn2c(nc3ccccc32)C(=O)N1Cc1ccccn1 (stereo unspecified) the results were Methyltransferases inactive.
Screening Cc1ccccc1Cn1nc2n(CC(C)C)c(=O)c3ccc(C(=O)NC4CCCC4)cc3n2c1=O returned Methyltransferases inactive.
CC(C)Cn1nc(CNC(=O)c2ccccc2F)c2ccccc21 was read as Methyltransferases inactive.
For C[C@H](Oc1cc(-c2cnn(C3CCNCC3)c2)cnc1N)c1c(Cl)ccc(F)c1Cl the results were Methyltransferases active.
Screening O=C(CCc1nnc2n(CCc3ccccc3)c(=O)c3ccccc3n12)N1CCC(N2CCCCC2)CC1 returned Methyltransferases active.
`CC1CCCC(NC(=O)C2(C)Cn3c(cc4occc43)C(=O)N2c2ccc(Cl)cc2)C1C` (stereo unspecified) gave Methyltransferases inactive.
`CCC(C)NC(=O)c1ccc2c(=O)n(C)c3nnc(SCC(=O)NC(C)C)n3c2c1` (stereo unspecified) gave Methyltransferases inactive.

High-throughput results (PubChem BioAssay)
